In the library only some 3.9% were active in any assay of this set; here they are far more common.
BRCA1 expr up = increases BRCA1 expression | MCF7-BRCA1-FFLuc reporter, luminescence, 48 h; response scale: scaled: vehicle 0%, 10 µM genistein 100% | AID 624202 | 380,000 tested, 1.1% active | Potency, µM (titrated, usually from 46.1 µM), for inactives: at the highest dose activation, usual class: activators; also: nearly all actives have a fitted effect of over 80% in size
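Luminescence from a BRCA1-driven firefly luciferase in MCF7 cells was read after 48 h compound exposure at 37 C. Data normalized against DMSO and a 10microM genistein activation control, then curve-fitted across the titration.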
Tb PFK inh = inhibitors of T. brucei phosphofructokinase | O15648 | Potency, µM (doses to about 57.5 µM), without a hit: at the top dose activity, negative = inhibition, actives largely listed as inhibitors | 330,000 tested, 0.17% active | T. brucei PFK, ADP-Glo luminescence;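 also: 0% = uninhibited 1x PFK enzyme wells and -100% = no-enzyme wells; nearly all actives have a fitted effect of over 60% in size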
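PFK 1.25 nM, F6P 0.5 mM, ATP 0.1 mM, 0.1 M TEA pH 8.0, 5 mM MgCl2, 0.01% Tween20, 0.1% BSA; 45 min RT. ADP-Glo readout. qHTS titration up to 57 uM; curves fitted, compounds curve-classed.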
VDR inhibitor = blocks the human vitamin D receptor; VDR-SRC2-3 peptide fluorescence polarization, 2 h; 400,000 tested, 0.93% active; Potency, µM, without a hit: max response, negative = inhibition, actives largely listed as inhibitors; also: % is scaled to controls: 0 for no effect and ±100 for the full control effect
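VDR–SRC2-3 interaction, FP format. Cmpds 23 nl via pintool, brief spin, 2 h ambient incubation.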
PLK1 PBD inh = blocks phosphopeptide binding to human PLK1 polo-box domain; P53350; Plk1 PBD binding of FITC phosphopeptide, fluorescence polarization; Potency, µM, without a hit: max response, negative = inhibition, hits mostly inhibitors; 360,000 tested, 2.8% active; AID 720504; also: series mostly up to about 57 µM; % is scaled to controls: 0 for no effect and ±100 for the full control effect; nearly all actives have a fitted effect of over 65% in size
Target sequence (P53350 whole entry, looked up, the tested form may be a part): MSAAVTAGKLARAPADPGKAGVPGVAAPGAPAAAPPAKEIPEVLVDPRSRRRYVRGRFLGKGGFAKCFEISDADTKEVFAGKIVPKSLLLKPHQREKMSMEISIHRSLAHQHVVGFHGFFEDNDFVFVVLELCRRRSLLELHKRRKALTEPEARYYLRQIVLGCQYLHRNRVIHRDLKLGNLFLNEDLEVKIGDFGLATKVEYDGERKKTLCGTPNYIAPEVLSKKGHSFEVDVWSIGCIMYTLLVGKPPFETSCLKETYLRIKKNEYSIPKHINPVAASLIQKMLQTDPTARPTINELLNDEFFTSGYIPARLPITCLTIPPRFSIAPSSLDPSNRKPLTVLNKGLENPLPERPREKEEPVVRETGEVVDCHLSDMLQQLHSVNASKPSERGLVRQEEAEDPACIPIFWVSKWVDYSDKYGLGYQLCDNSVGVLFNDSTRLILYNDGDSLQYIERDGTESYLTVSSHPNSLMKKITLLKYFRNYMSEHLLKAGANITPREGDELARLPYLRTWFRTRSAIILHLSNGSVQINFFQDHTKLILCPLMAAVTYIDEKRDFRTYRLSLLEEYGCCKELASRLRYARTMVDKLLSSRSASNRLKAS
Numbers without * were called inactive; ? = inconclusive; · = no result shown; ! = a repeat was not active. Calls follow the shape of the dose curve; as a rule, active = well fitted curve in the direction sought with a large enough effect; inconclusive = small, poorly fitted or top-dose-only effect, or another doubt; inactive = no such curve, though single readings can be large; an effect the other way counts as inactive or inconclusive. Potency is read from the fitted curve at half-maximal effect.

SMILES	BRCA1 expr up	Tb PFK inh	VDR inhibitor	PLK1 PBD inh
C[C@H](CO)N1C[C@H](C)[C@@H](CN(C)S(=O)(=O)c2cccs2)OCc2cnnn2CCCC1=O	5.3%	·	·	-18.8%
Cn1/c(=N/NC(=O)c2ccccc2Br)sc2ccccc21	10µM*	4.9%	2.4%	-5.8%
C=CCn1c(SCC(C)=O)nc2scc(-c3ccco3)c2c1=O	-1.8%	?	79.4µM*	?
O=C(O)c1cnc2ccccc2n1	3.8%	0.1%	?	26.7µM*
O=C(CN1CCN(C(c2ccccc2)c2ccccc2)CC1)N1CCOCC1	0.4%	-1.5%	0.5%	-4.0%
CCOc1ccc(CNC(=O)CCC(=O)N2CC(C)Sc3ccccc32)cc1 (stereo not given)	·	·	3.5%	·
Cc1cccc(-c2nnc(SCCC(=O)O)o2)c1	-66.7%	·	-1.6%	·
O=C(NCc1ccc2c(c1)OCO2)C1CCCN(S(=O)(=O)c2cccc3nonc23)C1 (stereo not given)	-0.5%	5.6%	-6.1%	26.7µM*!
CC(C)(C)c1ccc(C(=O)N2CCC2(C)C(=O)NCc2cccc3ccccc23)cc1 (stereo not given)	-48.0%	·	·	-5.2%
C/C(=N\NC(=O)c1ccoc1C)c1ccccc1	3.98µM*	-3.1%	4.7%	-11.2%
CCOC(=O)c1ccc(NC(=O)CCC(=O)N2Cc3ccccc3Oc3ncccc32)cc1	·	·	12.1%	·
O=C(CN1CCN(Cc2ccccc2Cl)C1=O)NCCc1ccc(Cl)cc1	-6.6%	·	-14.0%	·
CCNC(=O)C1(C)CCCN1Cc1cccc(C(F)(F)F)c1 (stereo not given)	0.0%	·	·	-10.4%
O=S(=O)(NCc1cc(-c2ccccc2Cl)no1)c1ccc(Cl)cc1	7.4%	1.1%	17.8µM*	3.77µM*
Cc1ccc2c(c1)C(=C(C#N)C#N)C(=O)N2CCN1CCOCC1	-13.7%	-4.3%	79.4µM*	11.9µM*
CCCNC(=O)C(=O)Nc1ccc(N(C)C)cc1	?	0.8%	11.1%	-8.6%
CC1C(=O)N(Cc2cn(Cc3ccco3)nn2)CCS(=O)(=O)N1Cc1ccc(-c2ccccc2C(F)(F)F)cc1 (stereo not given)	-4.5%	·	·	-13.1%
O=c1[nH]c(=S)[nH]cc1Oc1ccccc1	-20.4%	·	-15.3%	-7.8%
CC(=O)N1CCOc2ccc(S(=O)(=O)Nc3cccc(C)n3)cc21	4.2%	-2.1%	-18.7%	42.3µM*
O=C(Nc1ccccc1N1CCOCC1)c1cc(=O)[nH]c2ccccc12	-4.2%	-1.5%	-10.0%	-9.4%
NS(=O)(=O)c1ccc(NC(=S)NC2CCCCCC2)cc1	20.8%	-24.8%	-12.0%	18.9µM*
C[C@H]1CN([C@@H](C)CO)C(=O)CCCn2nncc2CO[C@@H]1CN(C)C(=O)Nc1ccc2c(c1)OCO2	0.1%	·	·	5.32µM*
O=C(CCC1N=C2c3ccccc3N=C(SCC(=O)Nc3ccccc3F)N2C1=O)NCc1ccco1 (stereo not given)	·	·	-1.3%	·
O=C(CSc1nncn1-c1ccccc1)Nc1ccc(N2CCOCC2)cc1	-2.6%	-0.8%	?	2.67µM*
O=C(NC1CCCCC1)Oc1cccc2ccccc12	-15.8%	-0.6%	-16.7%	23.8µM*
SMILES	BRCA1 expr up	Tb PFK inh	VDR inhibitor	PLK1 PBD inh
Nc1[nH]ncc1N=Nc1ccc(Cl)cc1	11.2µM*	-3.8%	12.1%	-7.1%
CO[C@H]1/C=C/O[C@@]2(C)Oc3c(C)c(O)c4c(O)c(c(/C=N\N5CCN(C6CCCC6)CC5)c(O)c4c3C2=O)NC(=O)/C(C)=C\C=C\[C@H](C)[C@H](O)[C@@H](C)[C@@H](O)[C@@H](C)[C@H](OC(C)=O)[C@@H]1C	·	·	11.2µM*	·
CCC1CCCCN1Cc1cn2c(-c3ccc(Br)cc3)nnc2s1 (stereo not given)	1.0%	·	-8.1%	·
Cc1sc2ccccc2[n+]1CCCCI	-29.4%	·	·	·
CC(C)(C)Cc1nnc(NC(=O)c2ccc3c(c2)OCO3)s1	?	?	?	15µM*
Cc1ccc(C2CC(=O)N3CN(Cc4ccco4)CSC3=C2C#N)cc1 (stereo not given)	-1.8%	-3.0%	?	26.7µM*
COc1cccc(C(=O)NNC(=O)c2ccccc2)c1	87.7%	8.4%	-2.3%	3.9%
CC(C)OC(=O)CCC(=O)Nc1nc2ccccc2s1	65.5%	-1.6%	6.6%	-3.0%
COc1ccc(-c2nnc3ccc(SCC(=O)N4CCOCC4)nn23)cc1	8.1%	-0.2%	-2.5%	-31.8%
COc1ccc(NC(=S)NNS(=O)(=O)c2ccc3ccccc3c2)c(OC)c1	-27.7%	-2.1%	?	29.9µM*
CN(C)c1ccc(/C=C/c2ccnc3ccccc23)cc1Br	0.0%	·	·	·
COc1ccc(N=C2C(=S)N(c3ccc(OC)cc3)C(=NS(=O)(=O)c3ccccc3)N2c2ccccc2)cc1	3.55µM*	·	?	2.99µM*
COc1cc(NC(=O)c2cccc(Cl)c2)c(OC)cc1NC(=O)CN1CCCCC1	-48.3%	-0.1%	-25.1%	29.9µM*
COc1ccc(NC(=O)CSC2CCCCC2)cc1	3.0%	-9.2%	14.3%	-4.0%
Cc1cccc(NC(=O)CCc2c(C)nn(-c3ccc(N4CCOCC4)nn3)c2C)c1	14.1%	-3.8%	-12.3%	-5.2%
O=C(CNc1cccc(F)c1)N1CCc2ccccc2C1	7.94µM*	-8.9%	1.8%	-15.8%
O=C1NC(=O)C2(N1)C(=O)c1cccc3cccc2c13 (stereo not given)	-0.4%	·	·	10.6µM*
COc1ccc(OC)c(C(Cc2ccnc3ccccc23)Cc2ccnc3ccccc23)c1	-56.9%	·	·	·
O=C(Nc1ccc2c(c1)OCO2)c1cc(C2CC2)on1	4.47µM*	-2.3%	-7.1%	-12.8%
C1=Cc2ccccc2/C1=C\c1cc2c3c(c1)CCCN3CCC2	78.5%	·	·	·
O=c1c(-c2c(O)cc(O)c3c2O[C@H](c2ccc(O)cc2)CC3)c(-c2ccc(O)cc2)oc2cc(O)cc(O)c12	5.4%	5.5%	-4.2%	-6.0%
CCOC(=O)c1c(C)[nH]c(C)c1S(=O)(=O)N(C)CC(=O)Nc1ccc(C)c(F)c1	-8.6%	·	2.1%	·
Nc1nnc(/C=C/c2cccc([N+](=O)[O-])c2)s1	15.8µM*	1.5%	-13.0%	-18.1%
Cc1ccccc1Oc1cc(-n2ncc(Cl)c(Cl)c2=O)ncn1	-106.4%	0.4%	?	5.32µM*
C[C@@H]1CN([C@@H](C)CO)C(=O)c2cc(Br)cnc2O[C@@H]1CN(C)S(=O)(=O)c1ccc(F)cc1	2.9%	·	·	-23.0%
SMILES	BRCA1 expr up	Tb PFK inh	VDR inhibitor	PLK1 PBD inh
O=C(/C=C/c1ccccc1)NCCSCc1ccccc1	44.8%	-5.2%	?	29.9µM*
O=C1NN(c2cccc(Br)c2)C(=O)/C1=C/c1cccs1	7.8%	5.4%	?	18.9µM*
COc1ccc(NS(=O)(=O)c2ccc(N3CCOCC3)c(NC(=O)c3ccc(F)cc3)c2)cc1	-36.1%	0.9%	-18.8%	-0.8%
COc1ccc(NC(=S)c2ccc3ccccc3n2)cc1	63.6%	-27.7%	?	6.7µM*
O=C(OCCCN1C(=O)c2ccccc2C1=O)c1ccco1	-13.1%	-5.9%	1.5%	26.7µM*
CN(C)c1ccc(CNC(=O)C2CCCN(S(=O)(=O)c3ccc4c(c3)oc(=O)n4C)C2)cc1 (stereo not given)	2.0%	·	-22.7%	·
Cc1cc(C(=O)c2ccccc2)cc(C)c1O	0.7%	·	-5.1%	1.7%
Cn1c(/C(C#N)=C/c2ccc(O)cc2)nc2ccccc21	11.2µM*	-9.1%	16.3%	4.5%

High-throughput results (PubChem)
